# Only a selection was taken, and the strongest signals are over-represented in it overall.
# Key:
# Assay in all cases: glycan array binding signal (z-score within array); higher = stronger binding
# Settings in all cases: glycan notation: IUPAC condensed, linker removed
# [1] = molecular target: Fuc(a1-2)Gal(b1-3)GlcNAc(b1-3)[Fuc(a1-2)Gal(b1-3)GlcNAc(b1-6)]GalNAc
# Summary of the method: (§1)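 From the Consortium for Functional Glycomics database, 3228 arrays were curated, keeping only those whose protein sequence was available. Binding is given as a within-array Z-score averaged across arrays sharing a protein sequence and across linkers. Negative Z-scores can be read as non-binding.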
# [2] = molecular target: Fuc(a1-2)Gal(b1-3)[Fuc(a1-4)]GlcNAc(b1-3)[Gal(b1-4)GlcNAc(b1-6)]Gal(b1-4)Glc
# Summary of the method: as §1
# [3] = molecular target: Fuc(a1-2)Gal(b1-4)Fuc(a1-3)]GlcNAc(b1-2)Man(a1-3)[Fuc(a1-2)Gal(b1-4)[Fuc(a1-3)]GlcNAc(b1-2)Man(a1-6)]Man(b1-4)GlcNAc(b1-4)GlcNAc
# Summary of the method: as §1
# [4] = molecular target: Fuc(a1-2)Gal(b1-4)[Fuc(a1-3)]GlcNAc
# Summary of the method: as §1
# [5] = molecular target: Fuc(a1-2)Gal(b1-4)[Fuc(a1-3)]GlcNAc(b1-3)Gal(b1-4)[Fuc(a1-3)]GlcNAc(b1-3)Gal(b1-4)[Fuc(a1-3)]GlcNAc
# Summary of the method: as §1
# [6] = molecular target: Fuc(a1-2)[Gal(a1-3)]Gal(b1-3)GlcNAc(b1-2)Man(a1-3)[Fuc(a1-2)[Gal(a1-3)]Gal(b1-3)GlcNAc(b1-2)Man(a1-6)]Man(b1-4)GlcNAc(b1-4)[Fuc(a1-6)]GlcNAc
# Summary of the method: as §1
# [7] = molecular target: Fuc(a1-2)[Gal(a1-3)]Gal(b1-4)Glc
# Summary of the method: as §1
# [8] = molecular target: Fuc(a1-2)[Gal(a1-3)]Gal(b1-4)GlcNAc(b1-3)GalNAc
# Summary of the method: as §1
# [9] = molecular target: Fuc(a1-2)[Gal(a1-3)]Gal(b1-4)GlcNAc(b1-6)GalNAc
# Summary of the method: as §1
# [10] = molecular target: Fuc(a1-2)[GalNAc(a1-3)]Gal(b1-4)GlcNAc(b1-2)Man(a1-3)[Fuc(a1-2)[GalNAc(a1-3)]Gal(b1-4)GlcNAc(b1-2)Man(a1-6)]Man(b1-4)GlcNAc(b1-4)[Fuc(a1-6)]GlcNAc
# Summary of the method: as §1
# [11] = molecular target: Gal(b1-3)GlcNAc(b1-2)[Gal(b1-3)GlcNAc(b1-6)]Man(a1-6)[Gal(b1-3)GlcNAc(b1-2)Man(a1-3)]Man(b1-4)GlcNAc(b1-4)GlcNAc
# Summary of the method: as §1
# [12] = molecular target: Gal(b1-3)GlcNAc(b1-3)Gal(b1-4)GlcNAc(b1-6)[Gal(b1-3)GlcNAc(b1-3)]Gal(b1-4)Glc
# Summary of the method: as §1
# [13] = molecular target: Gal(b1-3)[Fuc(a1-4)]GlcNAc(b1-2)Man
# Summary of the method: as §1
# [14] = molecular target: Gal(b1-4)GlcNAc(b1-2)[Gal(b1-4)GlcNAc(b1-6)]Man(a1-6)[Gal(b1-4)GlcNAc(b1-2)Man(a1-3)]Man(b1-4)GlcNAc(b1-4)[Fuc(a1-6)]GlcNAc
# Summary of the method: as §1
# [15] = molecular target: Gal(b1-4)GlcNAc(b1-3)Gal(b1-4)GlcNAc(b1-2)Man(a1-3)[Gal(b1-4)GlcNAc(b1-3)Gal(b1-4)GlcNAc(b1-2)Man(a1-6)]Man(b1-4)GlcNAc(b1-4)[Fuc(a1-6)]GlcNAc
# Summary of the method: as §1
# [16] = molecular target: Gal(b1-4)GlcNAc(b1-3)Gal(b1-4)GlcNAc(b1-3)Gal(b1-4)GlcNAc(b1-3)Gal(b1-4)GlcNAc(b1-2)Man(a1-3)[Gal(b1-4)GlcNAc(b1-3)Gal(b1-4)GlcNAc(b1-3)Gal(b1-4)GlcNAc(b1-3)Gal(b1-4)GlcNAc(b1-2)Man(a1-6)]Man(b1-4)GlcNAc(b1-4)GlcNAc
# Summary of the method: as §1
# [17] = molecular target: Gal(b1-4)GlcNAc(b1-3)Gal(b1-4)GlcNAc(b1-3)Gal(b1-4)GlcNAc(b1-3)Gal(b1-4)GlcNAc(b1-3)Gal(b1-4)GlcNAc(b1-2)Man(a1-3)[Gal(b1-4)GlcNAc(b1-3)Gal(b1-4)GlcNAc(b1-3)Gal(b1-4)GlcNAc(b1-3)Gal(b1-4)GlcNAc(b1-3)Gal(b1-4)GlcNAc(b1-2)Man(a1-6)]Man(b1-4)GlcNAc(b1-4)GlcNAc
# Summary of the method: as §1
# [18] = molecular target: Gal(b1-4)GlcNAc(b1-3)Gal(b1-4)GlcNAc(b1-3)[Gal(b1-4)GlcNAc(b1-3)Gal(b1-4)GlcNAc(b1-6)]GalNAc
# Summary of the method: as §1
# Gal3S(b1-3)GlcNAc = molecular target: Gal3S(b1-3)GlcNAc
# Summary of the method: as §1
# [19] = molecular target: Gal3S(b1-4)[Fuc(a1-3)]Glc6S
# Summary of the method: as §1
# [20] = molecular target: GalNAc(b1-4)GlcNAc(b1-2)Man(a1-3)[GalNAc(b1-4)GlcNAc(b1-2)Man(a1-6)]Man(b1-4)GlcNAc(b1-4)GlcNAc
# Summary of the method: as §1
# GlcA(b1-3)GlcNAc = molecular target: GlcA(b1-3)GlcNAc
# Summary of the method: as §1
# [21] = molecular target: GlcNAc(b1-3)Gal(b1-4)GlcNAc(b1-3)Gal(b1-4)GlcNAc(b1-2)Man(a1-3)[GlcNAc(b1-3)Gal(b1-4)GlcNAc(b1-3)Gal(b1-4)GlcNAc(b1-2)Man(a1-6)]Man(b1-4)GlcNAc(b1-4)[Fuc(a1-6)]GlcNAc
# Summary of the method: as §1
# [22] = molecular target: GlcNAc(b1-3)Gal(b1-4)GlcNAc(b1-3)Gal(b1-4)GlcNAc(b1-3)Gal(b1-4)GlcNAc(b1-2)Man(a1-3)[GlcNAc(b1-3)Gal(b1-4)GlcNAc(b1-3)Gal(b1-4)GlcNAc(b1-3)Gal(b1-4)GlcNAc(b1-2)Man(a1-6)]Man(b1-4)GlcNAc(b1-4)GlcNAc
# Summary of the method: as §1
# [23] = molecular target: GlcNAc6S(b1-3)Gal(b1-4)GlcNAc
# Summary of the method: as §1
# [24] = molecular target: Man(a1-3)[Man(a1-6)]Man(a1-6)[Man(a1-2)Man(a1-3)]Man(b1-4)GlcNAc(b1-4)GlcNAc
# Summary of the method: as §1
# Man(a1-6)Man = molecular target: Man(a1-6)Man
# Summary of the method: as §1
# [25] = molecular target: Neu5Ac(a2-3)Gal(b1-4)GlcNAc(b1-2)Man(a1-3)[Neu5Ac(a2-6)Gal(b1-4)GlcNAc(b1-2)Man(a1-6)]Man(b1-4)GlcNAc(b1-4)GlcNAc
# Summary of the method: as §1
# [26] = molecular target: Neu5Ac(a2-3)Gal(b1-4)GlcNAc(b1-2)[Neu5Ac(a2-3)Gal(b1-4)GlcNAc(b1-4)]Man(a1-3)[GlcNAc(b1-4)][Neu5Ac(a2-3)Gal(b1-4)GlcNAc(b1-2)[Neu5Ac(a2-3)Gal(b1-4)GlcNAc(b1-6)]Man(a1-6)]Man(b1-4)GlcNAc(b1-4)GlcNAc
# Summary of the method: as §1
# [27] = molecular target: Neu5Ac(a2-3)Gal(b1-4)GlcNAc(b1-3)Gal(b1-4)GlcNAc(b1-3)Gal(b1-4)GlcNAc
# Summary of the method: as §1
# [28] = molecular target: Neu5Ac(a2-3)Gal(b1-4)GlcNAc(b1-3)Gal(b1-4)[Fuc(a1-3)]GlcNAc
# Summary of the method: as §1
# [29] = molecular target: Neu5Ac(a2-3)Gal(b1-4)GlcNAc6S
# Summary of the method: as §1
# [30] = molecular target: Neu5Ac(a2-3)[GalNAc(b1-4)]Gal(b1-4)GlcNAc(b1-3)GalNAc
# Summary of the method: as §1
# [31] = molecular target: Neu5Ac(a2-6)Gal(b1-4)GlcNAc(b1-3)Gal(b1-4)GlcNAc(b1-3)Gal(b1-4)GlcNAc(b1-2)Man(a1-3)[Neu5Ac(a2-6)Gal(b1-4)GlcNAc(b1-3)Gal(b1-4)GlcNAc(b1-3)Gal(b1-4)GlcNAc(b1-2)Man(a1-6)]GalNAc
# Summary of the method: as §1
# [32] = molecular target: Neu5Ac(a2-6)Gal(b1-4)GlcNAc(b1-3)Gal(b1-4)GlcNAc(b1-3)[Neu5Ac(a2-6)Gal(b1-4)GlcNAc(b1-3)Gal(b1-4)GlcNAc(b1-6)]GalNAc
# Summary of the method: as §1
# [33] = molecular target: Neu5Ac(a2-6)Gal(b1-4)GlcNAc(b1-6)GalNAc
# Summary of the method: as §1
# [34] = molecular target: Neu5Ac(a2-6)Gal(b1-4)GlcNAc(b1-6)[Gal(b1-3)GlcNAc(b1-3)]Gal(b1-4)Glc
# Summary of the method: as §1
# [35] = molecular target: Neu5Ac(a2-8)Neu5Ac(a2-3)Gal(b1-4)Glc
# Summary of the method: as §1
# [36] = molecular target: Neu5Ac(a2-8)Neu5Ac(a2-8)Neu5Ac(a2-3)Gal(b1-4)Glc
# Summary of the method: as §1
# [37] = molecular target: Neu5Ac9Ac(a2-3)Gal(b1-4)GlcNAc
# Summary of the method: as §1
# [38] = molecular target: Neu5Gc(a2-8)Neu5Gc(a2-3)Gal(b1-4)GlcNAc
# Summary of the method: as §1
binder,measurement,setting,value
"Protein L(B1-B4) (Finegoldia magna), Q51912 (protein) KEETPETPETDSEEEVTIKANLIFANGSTQTAEFKGTFEKATSEAYAYADTLKKDNGEYTVDVADKGYTLNIKFAGKEKTPEEPKEEVTIKANLIYADGKTQTAEFKGTFEEATAEAYRYADALKKDNGEYTVDVADKGYTLNIKFAGKEKTPEEPKEEVTIKANLIYADGKTQTAEFKGTFEEATAEAYRYADLLAKENGKYTVDVADKGYTLNIKFAGKEKTPEEPKEEVTIKANLIYADGKTQTAEFKGTFAEATAEAYRYADLLAKENGKYTADLEDGGYTINIRFAG",glycan array binding signal (z-score),[1],2.77
same,glycan array binding signal (z-score),[2],-0.528
same,glycan array binding signal (z-score),[3],1.7
same,glycan array binding signal (z-score),[4],-0.142
same,glycan array binding signal (z-score),[5],0.159
same,glycan array binding signal (z-score),[6],3.09
same,glycan array binding signal (z-score),[7],0.047
same,glycan array binding signal (z-score),[8],3.09
same,glycan array binding signal (z-score),[9],-0.474
same,glycan array binding signal (z-score),[10],2.95
same,glycan array binding signal (z-score),[11],0.177
same,glycan array binding signal (z-score),[12],-0.192
same,glycan array binding signal (z-score),[13],1.5
same,glycan array binding signal (z-score),[14],2.92
same,glycan array binding signal (z-score),[15],0.486
same,glycan array binding signal (z-score),[16],2.06
same,glycan array binding signal (z-score),[17],0.528
same,glycan array binding signal (z-score),[18],4.22
same,glycan array binding signal (z-score),Gal3S(b1-3)GlcNAc,-0.911
same,glycan array binding signal (z-score),[19],2.28
same,glycan array binding signal (z-score),[20],1.49
same,glycan array binding signal (z-score),GlcA(b1-3)GlcNAc,-0.785
same,glycan array binding signal (z-score),[21],3.07
same,glycan array binding signal (z-score),[22],1.06
same,glycan array binding signal (z-score),[23],-0.336
same,glycan array binding signal (z-score),[24],2.94
same,glycan array binding signal (z-score),Man(a1-6)Man,-0.159
same,glycan array binding signal (z-score),[25],-1.02
same,glycan array binding signal (z-score),[26],-0.913
same,glycan array binding signal (z-score),[27],-1.05
same,glycan array binding signal (z-score),[28],-0.359
same,glycan array binding signal (z-score),[29],-0.92
same,glycan array binding signal (z-score),[30],0.809
same,glycan array binding signal (z-score),[31],3.91
same,glycan array binding signal (z-score),[32],2.86
same,glycan array binding signal (z-score),[33],3.08
same,glycan array binding signal (z-score),[34],-0.606
same,glycan array binding signal (z-score),[35],-1.15
same,glycan array binding signal (z-score),[36],0.487
same,glycan array binding signal (z-score),[37],0.223
same,glycan array binding signal (z-score),[38],-1.03
